# AGP1-GFP MLPCN: alters AGP1-GFP fluorescence in TOR pathway yeast screen; 0.02% of 320,000 active; S. cerevisiae AGP1-GFP multiplex flow cytometry, 3 h; GFP as percent of DMSO wells; GFP response vs DMSO, % at 10 µM;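 active means GFP response relative to DMSO above a set limit, near screen average plus 3 SD, cut at about 150% in these data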;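 further: median GFP channel fluorescence of the gated AGP1 strain per well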
# RPL19A TOR yeast: alters RPL19A-GFP fluorescence in TOR pathway yeast screen; S. cerevisiae RPL19A-GFP strain, flow cytometry, 3 h; hits give low values; percent response vs DMSO, % at 10 µM; 0.3% of 330,000 active;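 active means percent response vs DMSO below 50%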;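 further: median channel GFP fluorescence of the barcoded RPL19A-GFP strain; ratio of sample median GFP to plate DMSO average so 100% = DMSO; lower means less RPL19A-GFP as with rapamycin TOR inhibition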
# MEP2-GFP yeast: yeast TOR pathway MEP2-GFP modulation. AID 2016. 0.51% of 330,000 active. GFP response vs DMSO, % at 10 µM. S. cerevisiae MEP2-GFP strain, flow cytometry GFP, 3 h; 100% = DMSO control level;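 active means GFP response versus DMSO above a set limit, roughly screen mean plus 3 SD, cut at about 180% in these data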;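 further: median GFP fluorescence of the barcode-gated MEP2-GFP cells per well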
# CIT2-GFP yeast: yeast TOR pathway CIT2-GFP modulation; S. cerevisiae CIT2-GFP strain, flow cytometry, 3 h; 100 means same as DMSO wells; GFP response vs DMSO, % at 10 µM; 0.065% of 320,000 active;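 active means GFP response relative to DMSO above a set limit, near the screen mean plus 3 SD, cut at about 150% in these data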;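 further: ratio of well median GFP fluorescence to mean of DMSO wells on the plate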
# LAP4-GFP MLPCN: modulators of TOR pathway LAP4-GFP in S. cerevisiae; GFP response vs DMSO, % at 10 µM; S. cerevisiae LAP4-GFP multiplex, flow cytometry GFP, 3 h; median GFP as percent of DMSO wells; 0.34% of 320,000 active;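 active means GFP response vs DMSO above a set limit, about the screen mean plus 3 SD, cut at about 150% in these data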
# LAP4 cherry2: second confirmation of modulators of TOR reporter LAP4-GFP in yeast; GFP response vs DMSO, % at 10 µM; S. cerevisiae LAP4-GFP strain, flow cytometry GFP, 3 h; 20% of 590 active; shares compounds with LAP4-GFP MLPCN;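 active means GFP signal as percent of the solvent control above about 150%, meaning raised reporter expression, limit read from the data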;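 further: ratio of well median GFP fluorescence to plate DMSO mean so 100% = DMSO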
# MEP2 cherry2: reconfirmed MEP2-GFP TOR pathway modulator in yeast. shares compounds with LAP4-GFP MLPCN. S. cerevisiae MEP2-GFP strain, flow cytometry GFP, 3 h. GFP response vs DMSO, % at 10 µM. 10% of 590 active. AID 2622;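 active means GFP signal above 150% of the solvent control wells, that is a rise of more than half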;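 further: median channel GFP fluorescence of all gated yeast cells per well; ratio of median GFP to plate DMSO average so 100% = DMSO level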
# RPL19A GFP CP2: reconfirmed modulator of RPL19A-GFP TOR reporter in yeast; 3% of 590 active; GFP response vs DMSO, % at 10 µM; AID 2623; shares compounds with LAP4-GFP MLPCN; S. cerevisiae RPL19A-GFP strain, flow cytometry GFP, 3 h; hits give low values; 100% means same as DMSO wells;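 active means under 65% GFP response relative to DMSO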;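 further: median GFP channel fluorescence per well over the all cells gate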
# CIT2-GFP pick2: reconfirmed modulator of CIT2-GFP TOR reporter in yeast. shares compounds with LAP4-GFP MLPCN. S. cerevisiae CIT2-GFP strain, flow cytometry GFP, 3 h; DMSO control wells read 100%. GFP response vs DMSO, % at 10 µM. 8% of 590 active;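 active means GFP response vs DMSO above about 150%, limit read from the data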;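 further: median green fluorescence per well over all gated yeast cells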
# AGP1 GFP CP2: reconfirmed modulator of AGP1-GFP TOR reporter in yeast | AID 2643 | 590 tested, under 10 active | percent response vs DMSO, % at 10 µM | shares compounds with LAP4-GFP MLPCN | S. cerevisiae AGP1-GFP strain, flow cytometry GFP, 3 h;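 active means over 150 percent of DMSO response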;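 further: median GFP channel fluorescence over all cells without mother daughter split; sample median GFP divided by mean DMSO control so 100% equals DMSO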
# Yeast autofluor: compound is autofluorescent in yeast s288c cells; shares compounds with LAP4-GFP MLPCN; S. cerevisiae s288c, 520 nm autofluorescence, flow cytometry, 3 h; hits give high values; zero means same as solvent-only cells; fluorescence change (kMESF span) at 33 µM; 610 tested, under 10 active;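 active means fluorescence span over the dose series, or activity score, above about 33, limit read from the data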
# s288c autofl DR: TOR screen hit shows autofluorescence in yeast s288c. S. cerevisiae s288c parental, compound autofluorescence, flow cytometry, 3 h. 110 tested, under 10 active. fluorescence change (span) at 33 µM. AID 488829. shares compounds with LAP4-GFP MLPCN;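 active means fluorescence change span, or the activity score built from it, above 25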
# TORC1 bypass: stops wildtype yeast growth while TORC1 bypass cells still grow; shares compounds with LAP4-GFP MLPCN; S. cerevisiae BY4741 spot growth rating, 48-72 h; hits give low values; growth rating (0-3) at 30 µM; 120 tested, under 10 active; AID 504456;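 active means growth rating at most 1 for wild type yeast while the TORC1 bypass strain still grows fully, rated 3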
# * = called active by the depositor; ? = inconclusive; . = no result given; [ ] = remark or other dose. Rows were chosen to be rich in hits. Some 0.93% of all compounds tested hit in one or more screens of this group.
SMILES,AGP1-GFP MLPCN,RPL19A TOR yeast,MEP2-GFP yeast,CIT2-GFP yeast,LAP4-GFP MLPCN,Yeast autofluor,others
CCOc1ccc(N/N=C(/C#N)C(N)=O)cc1,119,78,228*,106,210*,7,
O=C(/C=C/c1cccc([N+](=O)[O-])c1)c1ccc([N+](=O)[O-])o1,68,71,83,75,243*,1.4,LAP4 cherry2=182*;MEP2 cherry2=138;RPL19A GFP CP2=94;CIT2-GFP pick2=126;AGP1 GFP CP2=87
Cc1ccc(-n2c(C)cc(/C([O-])=C(/C(=S)Nc3ccc(F)c(Cl)c3)[n+]3ccccc3)c2C)cc1,33,66,179*[may fluoresce violet],?,102,.,
Cc1nn(C)c(C)c1C1C(C#N)=C(N)Oc2n[nH]c(C)c21 (stereo not drawn),101,103,99,99,96,.,
Cc1ccc(NC(=O)ON=C2CCCC2)cc1,55,95,103,219*,120,1.6,
CCOC(=O)CSC1=NC(=O)/C(=C\c2ccc(Cl)cc2)S1,83,94,87,73,184*,0.21,s288c autofl DR=0.16;TORC1 bypass=3
Cc1[nH]c(-c2ccccn2)nc(=S)c1Cl,85,94,93,86,267*,0.4,
Cc1onc(-c2ccccc2)c1C(=O)N=C(N)c1ccc(C(F)(F)F)cc1,109,97,107,105,101,.,
C=CCn1c(SCc2csc(-c3ccc(Cl)cc3)n2)nnc1-c1ccccc1OC,101,106,104,96,104,.,
CN(C)c1ccc(/C=C/c2cc[n+]([O-])cc2)cc1,104,102,130,108,109,.,
CNc1nc(N)c([N+](=O)[O-])c(NC2CCCCC2)n1,89,117,130,125,82,.,s288c autofl DR=0.21;TORC1 bypass=3
CCCS(=O)(=O)Nc1cccc(-c2ccc3nnc(C)n3n2)c1,99,93,100,96,75,.,
COC(=O)c1ccc(NC(=O)CSc2ccc(-c3ccccn3)nn2)cc1,90,102,99,94,94,.,
CCNC(=O)C(=O)NCc1ccncc1,99,93,94,98,96,.,
CCOC(=O)c1nn(-c2ccc(OCC)cc2)c2nc(-c3ccco3)c(C#N)c(=O)n12,82,64,130,100,96,.,LAP4 cherry2=97;MEP2 cherry2=105;RPL19A GFP CP2=100;CIT2-GFP pick2=103;AGP1 GFP CP2=103
CN(C)c1ccc(/C=C/c2cc[n+](C)cc2)cc1,123,116,249*,182*,199*,11,
O=C1N[C@@H](Cc2ccccc2)C(=O)N2[C@H]3Nc4ccccc4[C@@]3([C@]34C[C@H]5C(=O)N[C@@H](Cc6ccccc6)C(=O)N5[C@H]3Nc3ccccc34)C[C@@H]12,103,99,98,99,91,.,

# Screening data (PubChem)
